We go through 14 molecules from PubChem BioAssay AID2284418 (EPA ToxCast).

Records with an inconclusive call do not appear. Active and inactive are the calls of the source. How the source made its calls: active means hit-call score of the fitted dose curve at least 0.9, where 1 is the maximum; inconclusive means response in the unintended direction; inactive means score below 0.9.

The test system of this experiment is SRY-box transcription factor 17 (SOX17) Protein Expression, Deisenroth Lab, SOX17 (gene 64321). Kind of experiment: CCTE_Deisenroth_DEVTOX-GLR_Meso_SOX17: CCTE's DevTox GLR-Meso Assay Evaluation of SRY-box transcription factor 17 (SOX17) Protein Expression, Deisenroth Lab. Here is the method:
CCTE_Deisenroth_DEVTOX-GLR_Meso assay is a cell-based, multiplex-readout assay that uses RUES2-GLR, a human pluripotent cell line, with measurements taken at 48 hours after chemical dosing in a 384-well microplateCCTE_Deisenroth_DEVTOX-GLR_Meso_SOX17 is 1 of 4 assay components calculated from the CCTE_Deisenroth_DEVTOX-GLR_Meso assay and it measures an the percentage of cells in an endoderm state. Using a type of inducible fluorescent protein reporter, gain-of-signal activity can be used to understand changes in gene expression with fluorescent microscopy. The percentage of SOX17+ cells are determined by calculating the number of SOX17+ cells divided by cell count. To generalize the intended target to other relatable targets, this assay component is annotated to the transcription factor intended target family, where the subfamily is SRY-related HMG-box.Data from the assay component CCTE_Deisenroth_DEVTOX-GLR_Meso_SOX17 was analyzed as 1 assay endpoint. The endpoint is the percent SOX17+ cell population minus the 0.2% DMSO control in the CCTE_Deisenroth_DEVTOX-GLR_Meso assay. This assay endpoint can be referred to as a secondary readout since this assay has produced multiple assay endpoints where this one serves as a measure of endoderm differentiation.
All assay protocols are aligned to the DevTox GLR-Endo assay workflow. Cells are seeded into 384-well microplates for 24 hours prior to initiating differentiation in defined media for a total duration of 48 hours. A total of two chemical exposures are administered in 24-hour intervals during the 48-hour differentiation period. At the assay termination point, cells are fixed and stained with a fluorescent dye demarcating the nucleus. High-content imaging is used to acquire brightfield and fluorescent channel images across 5 fields per well. Cell identification and mean biomarker fluorescence intensities are calculated with image analysis software to determine the total cell counts for viability assessment and the biomarker expression frequency for each lineage-dependent assay. A typical experimental design tests a 10-point concentration series (1 nM - 200 uM) for 28 compounds in single technical replicate. Assay plate controls include non-differentiated pluripotent cells (baseline control), lineage-specific differentiated cells (differentiation control), and DMSO solvent exposed differentiated cells (solvent control). Experiments typically comprise a minimum of four experimental replicates (n=4).
As a reminder, the AC50 is the midpoint of the concentration-response curve, whichever way the signal moves. For the molecule `CCN(CC)CCNC(=O)c1c(C)[nH]c(/C=C2\C(=O)Nc3ccc(F)cc32)c1C`, the concentration at half-maximal activity (AC50) is 0.8 µM (active).

Take `Nc1cccc2c1C(=O)N(C1CCC(=O)NC1=O)C2=O` (centres undefined): the result was inactive.

As for `O=C1CCC(N2C(=O)c3ccccc3C2=O)C(=O)N1` (centres undefined), the call was inactive.

As for `CC/C(=C(/CC)c1ccc(O)cc1)c1ccc(O)cc1`, the AC50 was 6.47 µM (active).

Turning to `Nc1nc2ncc(CNc3ccc(C(=O)N[C@@H](CCC(=O)O)C(=O)O)cc3)nc2c(=O)[nH]1`, the outcome was inactive.

As for `CC1=C(/C=C/C(C)=C/C=C/C(C)=C\C(=O)O)C(C)(C)CCC1`, the AC50 is 30.2 µM (active).

On to `O=c1[nH]cc(F)c(=O)[nH]1`, for which the AC50 is 22.6 µM (active).

As for `CC1=C(/C=C/C(C)=C/C=C/C(C)=C/C(=O)O)C(C)(C)CCC1`, the AC50 is 22 µM (active).

`CC(C)(c1ccc(O)cc1)c1ccc(O)cc1`: the AC50 is 142 µM (active).

With `CCCC(CCC)C(=O)O`, the molecule was called inactive.

Turning to `CN(Cc1cnc2nc(N)nc(N)c2n1)c1ccc(C(=O)N[C@@H](CCC(=O)O)C(=O)O)cc1`, the half-maximal activity concentration (AC50) is 0.0944 µM (active).

On to `O=C1NC(=O)C(c2ccccc2)(c2ccccc2)N1`, for which the AC50 is 146 µM (active).

As to `O=C1NS(=O)(=O)c2ccccc21`, the molecule was classed as inactive.

As for `CS(=O)(=O)OCCCCOS(C)(=O)=O`, the AC50 is 107 µM (active).
